Screening results deposited in PubChem BioAssay by several laboratories.
Hits are enriched below; roughly 3.7% of the tested compounds scored in any of these assays.
tim10-1 inh: growth inhibitors of tim10-1 mutant yeast, primary screen, luminescence, uHTS; S. cerevisiae tim10-1 ts strain growth, BacTiter-Glo, 24 h; inhibition, % at 20 µM; actives 2.2% (n = 330,000);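 active = inhibition of at least 40%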;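 note: mutant grown at 25 °C; 0% = DMSO wells with yeast and 100% = wells holding no yeast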
TIM10 inh: growth inhibitors of isogenic TIM10 control yeast, primary screen, counter-screen for tim10-1 yeast inhibitor project, luminescence, uHTS. S. cerevisiae TIM10 strain growth, BacTiter-Glo luminescence, 24 h. inhibition, % at 10 µM. actives 1.4% (n = 330,000);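 active = inhibition of 40% or more at the single tested concentration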;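 note: wild-type TIM10 isogenic control strain grown at permissive 25 °C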
tim23-1 inh: growth inhibitors of tim23-1 mutant yeast, primary screen, luminescence, uHTS | S. cerevisiae tim23-1 growth, BacTiter-Glo luminescence, 24 h | inhibition, % at 20 µM | actives 1.3% (n = 330,000) | AID 463212, 2010;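 active = growth inhibition of the mutant yeast at or above 50%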;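 note: temperature-sensitive mutant grown at 25 °C; plate controls were DMSO-treated mutant yeast for no effect and medium wells lacking yeast for full effect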
NLRP3 yeast inh: NALP3 inflammasome inhibitors in reconstituted yeast, primary screen, luminescence, uHTS | actives 0.39% (n = 330,000) | inhibition, % at 10 µM | Yeast reconstituted NLRP3/ASC/caspase-1, beta-gal luminescence, 24 h;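 active = inhibition of 50% or more; inactive = inhibition below 50%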;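 note: plate controls were induced DMSO wells for no effect and uninduced yeast grown without galactose for full effect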
PfHsp90 yeast 2: growth inhibition of PfHsp90-expressing yeast, primary screen, antimalarial PfHsp90 inhibitor project, S. cerevisiae, BacTiter-Glo luminescence, single point, set 2. BacTiter-Glo ATP, 48 h; yeast lacking PDR1 and PDR3 efflux regulators. inhibition, % at 9.4 µM. actives 0.32% (n = 310,000);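 active = every replicate shows inhibition above about 80%, whatever the replicate mean, limit read from the data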;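 note: 0% = DMSO neutral controls and 100% = 20 µM radicicol positive controls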
tim10-1 confirm: growth inhibitors of tim10-1 mutant yeast, confirmation, single concentration, luminescence, S. cerevisiae | shares compounds with tim10-1 inh | inhibition, % at 20 µM | S. cerevisiae tim10-1 ts strain growth, BacTiter-Glo, 24 h | actives 56% (n = 7,400);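 active = inhibition of yeast growth at or above a set limit in either of two repeat tests at 20 µM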;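 note: tim10-1 mutant grown at permissive 25 °C to find synthetic lethal compounds; 0% = DMSO yeast wells and 100% = medium wells without yeast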
The depositor's hits bear a star.

COc1ccc(S(=O)(=O)N=C2C=C(C)C(=O)C(C)=C2)cc1 was read as tim10-1 inh 17.5, TIM10 inh 7.1, tim23-1 inh 17.8, NLRP3 yeast inh -12.7 and PfHsp90 yeast 2 -13.4.
COc1ccc(NS(=O)(=O)c2cc(-c3cnc(C4CC4)o3)ccc2C)cc1 was read as tim10-1 inh 44.5*, TIM10 inh -1.3, tim23-1 inh 37.8, NLRP3 yeast inh 0.5, PfHsp90 yeast 2 11.1 and tim10-1 confirm -7.5.
`O=Cc1cccn1-c1ccc2ccccc2c1` gave tim10-1 inh -1.1, TIM10 inh 7.0, tim23-1 inh 25.3, NLRP3 yeast inh 48.4 and PfHsp90 yeast 2 -9.9.
Screening CCCOc1cccc(NC(=O)c2c(-c3ccccc3)noc2C)c1 returned tim10-1 inh 40.7*, TIM10 inh 17.5, tim23-1 inh 22.9, NLRP3 yeast inh 1.6, PfHsp90 yeast 2 -36.7 and tim10-1 confirm 24.6.
Screening CCCc1nc([N+](=O)[O-])c(S(=O)(=O)c2ccccc2)n1CC(C)C returned tim10-1 inh 50.5*, TIM10 inh 20.7, tim23-1 inh 31.6, NLRP3 yeast inh -9.3, PfHsp90 yeast 2 11.3 and tim10-1 confirm 26.1.
For CCN(CC)CCn1c2ccccc2c2nc3ccccc3nc21 the results were tim10-1 inh 8.5, TIM10 inh 6.2, tim23-1 inh 15.6, NLRP3 yeast inh 42.7 and PfHsp90 yeast 2 -2.8.
`CCn1c(=O)c(CCC(=O)NCC2CCCO2)c(C)c2c(C)nn(-c3ccc(C)cc3)c21` (stereo unspecified) gave tim10-1 inh 41.4*, TIM10 inh 3.4, tim23-1 inh 10.4, NLRP3 yeast inh 17.6, PfHsp90 yeast 2 10.3 and tim10-1 confirm -7.4.
O=C(NCCc1ccncc1)Nc1cccc(Cl)c1 was read as tim10-1 inh 10.8, TIM10 inh 14.5, tim23-1 inh 6.3, NLRP3 yeast inh 12.2 and PfHsp90 yeast 2 7.7.
`CCc1cc2ccc(C)cc2nc1SCC(=O)N1CCN(C(=O)c2ccco2)CC1` gave tim10-1 inh 42.0*, TIM10 inh 4.8, tim23-1 inh 38.3, NLRP3 yeast inh 17.8, PfHsp90 yeast 2 -10.9 and tim10-1 confirm 12.7.
For CC1(C)c2[nH]c3ccccc3c2C[C@@H]2C(=O)N(Cc3ccc(F)cc3)C(=O)N21 the results were tim10-1 inh 44.6*, TIM10 inh 39.4, tim23-1 inh 48.6, NLRP3 yeast inh 13.1 and tim10-1 confirm 22.5.
For COc1ccc(NC(=O)N2CCN(C(=O)C3CCCO3)CC2)cc1 (stereo unspecified) the results were tim10-1 inh -16.7, TIM10 inh 5.9, tim23-1 inh 2.3, NLRP3 yeast inh 6.6 and PfHsp90 yeast 2 2.9.
`Fc1ccccc1Sc1ccccc1CNC1=NCCN1` gave tim10-1 inh 26.6, TIM10 inh 9.3, tim23-1 inh 10.0, NLRP3 yeast inh 14.1 and PfHsp90 yeast 2 10.7.
`CC(C)N=C1NN=C(c2ccc(Cl)c(Cl)c2)CS1` gave tim10-1 inh 48.3*, TIM10 inh 11.8, tim23-1 inh 35.6, NLRP3 yeast inh 14.6, PfHsp90 yeast 2 -7.8 and tim10-1 confirm 24.6.
For O=C(Nc1nnc(CCc2ccccc2)s1)c1ccco1 the results were tim10-1 inh 14.4, TIM10 inh 4.5, tim23-1 inh 29.4, NLRP3 yeast inh 31.6 and PfHsp90 yeast 2 0.5.
CN(C)/C=C(\C#N)c1nc2ccccc2[nH]1 was read as tim10-1 inh -17.2, TIM10 inh 7.9, tim23-1 inh 13.4, NLRP3 yeast inh 12.9 and PfHsp90 yeast 2 -8.2.
CCOC(=O)c1csc(N/N=C2\CCCc3ccccc32)n1 was read as tim10-1 inh 48.4*, TIM10 inh 25.7, tim23-1 inh 41.5, NLRP3 yeast inh -19.7, PfHsp90 yeast 2 -15.4 and tim10-1 confirm 20.6.
For Cc1ccccc1C(=O)N1CCN(c2ccc(NC(=O)c3ccc4c(c3)OCO4)cc2)CC1 the results were tim10-1 inh 43.7*, TIM10 inh 11.2, tim23-1 inh 29.1, NLRP3 yeast inh 4.0 and tim10-1 confirm 29.2*.
O=c1c2[nH]c3ccc(F)cc3c2nc2n1CCS2 was read as tim10-1 inh 45.6*, TIM10 inh 25.6, tim23-1 inh 19.4, NLRP3 yeast inh 6.1, PfHsp90 yeast 2 -15.6 and tim10-1 confirm 40.5*.
Screening c1ccc2sc(-c3ccc4c(c3)OCO4)nc2c1 returned tim10-1 inh 45.3*, TIM10 inh 8.8, tim23-1 inh 27.9, NLRP3 yeast inh 22.9, PfHsp90 yeast 2 11.1 and tim10-1 confirm 45.5*.
CC(C)Cc1nc(SCC(=O)N2CC(C)OC(C)C2)c2c(=O)n(C)c(=O)n(C)c2n1 (stereo unspecified) was read as tim10-1 inh 22.1, TIM10 inh 13.1, tim23-1 inh 25.0, NLRP3 yeast inh 6.2 and PfHsp90 yeast 2 18.9.
CC1CCCN(S(=O)(=O)c2ccc(C(=O)Nc3nnc(-c4ccccc4Cl)o3)cc2)C1 (stereo unspecified) was read as tim10-1 inh 41.7*, TIM10 inh 22.4, tim23-1 inh -4.5, NLRP3 yeast inh -10.4, PfHsp90 yeast 2 -8.9 and tim10-1 confirm 6.7.
Screening O=C(/C=C\c1ccco1)Nc1ccc(N2CCN(C(=O)c3ccccc3)CC2)cc1 returned tim10-1 inh 42.3*, TIM10 inh 18.3, tim23-1 inh 41.5, NLRP3 yeast inh 15.6, PfHsp90 yeast 2 -1.9 and tim10-1 confirm 31.6*.
`COc1ccccc1NS(=O)(=O)c1cc(-c2cnc(C3CC3)o2)ccc1C` gave tim10-1 inh 45.0*, TIM10 inh -2.2, tim23-1 inh 44.9, NLRP3 yeast inh -10.6, PfHsp90 yeast 2 4.9 and tim10-1 confirm 11.8.
S=C(NC1CCCCC1)N(CCc1nc2ccccc2[nH]1)C1CCCC1 was read as tim10-1 inh 49.8*, TIM10 inh 37.1, tim23-1 inh 32.3, NLRP3 yeast inh 23.4, PfHsp90 yeast 2 -6.7 and tim10-1 confirm 28.9.
CCCCCCC1C(C#N)=C(N)OC2=C1C(=O)CC(C)(C)C2 (stereo unspecified) was read as tim10-1 inh 13.6, TIM10 inh -15.0, tim23-1 inh 3.3, NLRP3 yeast inh 12.3 and PfHsp90 yeast 2 -5.1.
`COc1ccc(NC(=O)c2nn(C34CC5CC(CC(C5)C3)C4)cc2[N+](=O)[O-])cc1` gave tim10-1 inh 4.8, TIM10 inh 18.2, tim23-1 inh 19.0, NLRP3 yeast inh 11.9 and PfHsp90 yeast 2 6.3.
